Data from the supplement of paper PMC10037445.
In all, about 2,900 compounds were measured (“NF-kB SEAP reporter activity, fold change vs agonist alone”: median about 0.99, highest 2% from about 2.6 on). This excerpt belongs to a sample that is enriched for the highest values.

Assays:
[1] = test system: RAW-Dual; assay: NF-kB SEAP reporter activity, fold change vs agonist alone; higher = enhanced NF-kB activity; conditions: library stock concentration (final ~1000-fold dilution): 10 mM, cytotoxicity flag (confluency mask): not cytotoxic
Outline: (§1)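 After 50 nL of library stock was delivered by pin tool to RAW-Dual macrophages (50,000 cells/well, DMEM, 384-well plates), a PRR agonist was added 1 h later and the plates were kept at 37 °C, 5% CO2. Twenty hours later, IRF was read from supernatant by QuantiLuc luminescence and NF-κB by QuantiBlue absorbance at 620 nm. Reporter activity is stated as fold change over agonist-alone wells. Wells with IncuCyte confluency under 70% of agonist controls in both mask sets were counted as cytotoxic.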

[2] = test system: RAW-Dual; assay: NF-kB SEAP reporter activity, fold change vs agonist alone; cytotoxicity flag (confluency mask): not cytotoxic; higher = enhanced NF-kB activity
Outline: as §1

[3] = agonist: ODN 1826 (TLR9) 0.5 ug/mL
[4] = agonist: Pam2CSK4 (TLR2/6) 0.1 ug/mL
[5] = agonist: Pam3CSK4 (TLR2/1) 0.1 ug/mL

CCCS(=O)(=O)Nc1ccc(F)c(C(=O)c2c[nH]c3ncc(Cl)cc23)c1F
NF-kB SEAP reporter activity ([1]; agonist: Imiquimod (TLR7) […]): 0.891
NF-kB SEAP reporter activity ([1]; agonist: MPLA (TLR4) […]): 1.34

CCCS(=O)(=O)Nc1ccc(F)c(C(=O)c2c[nH]c3ncc(-c4ccc(Cl)cc4)cc23)c1F (library stock concentration (final ~1000-fold dilution): 10 mM)
NF-kB SEAP reporter activity ([2]; agonist: LPS (TLR4) 0.1 ug/mL): 0.99
NF-kB SEAP reporter activity [2, 3]: 0.941
NF-kB SEAP reporter activity [2, 4]: 0.4
NF-kB SEAP reporter activity [2, 5]: 0.411

CCN(C)S(=O)(=O)Nc1ccc(F)c(C(=O)c2c[nH]c3ncc(-c4cnc(C5CC5)nc4)cc23)c1F (library stock concentration (final ~1000-fold dilution): 10 mM)
NF-kB SEAP reporter activity ([2]; agonist: LPS (TLR4) 0.1 ug/mL): 3.3
NF-kB SEAP reporter activity [2, 3]: 1.55
NF-kB SEAP reporter activity [2, 4]: 0.469
NF-kB SEAP reporter activity [2, 5]: 0.764

O=C(c1c(F)ccc(NS(=O)(=O)N2CCC(F)C2)c1F)c1c[nH]c2ncc(-c3cnc(C4CC4)nc3)cc12 (stereo not drawn)
NF-kB SEAP reporter activity ([1]; agonist: Imiquimod (TLR7) […]): 1.12
NF-kB SEAP reporter activity ([1]; agonist: MPLA (TLR4) […]): 1.52

CCN(C)S(=O)(=O)Nc1ccc(F)c(C(=O)c2c[nH]c3ncc(-c4cnc(C5CC5)nc4)cc23)c1F
NF-kB SEAP reporter activity ([1]; agonist: Imiquimod (TLR7) […]): 1.24
NF-kB SEAP reporter activity ([1]; agonist: MPLA (TLR4) […]): 1.62

O=C(c1c(F)ccc(NS(=O)(=O)N2CCC(F)C2)c1F)c1c[nH]c2ncc(-c3cnc(C4CC4)nc3)cc12 (stereo not drawn) (library stock concentration (final ~1000-fold dilution): 10 mM)
NF-kB SEAP reporter activity ([2]; agonist: LPS (TLR4) 0.1 ug/mL): 3.62
NF-kB SEAP reporter activity [2, 3]: 1.42
NF-kB SEAP reporter activity [2, 4]: 0.526
NF-kB SEAP reporter activity [2, 5]: 0.5

CCNC(=O)Nc1ccc(-c2nc3c(c(N4CCOCC4C)n2)CCN(C2COC2)C3)cc1 (stereo not drawn) (library stock concentration (final ~1000-fold dilution): 10 mM)
NF-kB SEAP reporter activity ([2]; agonist: LPS (TLR4) 0.1 ug/mL): 0.974
NF-kB SEAP reporter activity [2, 3]: 0.705
NF-kB SEAP reporter activity [2, 4]: 0.395
NF-kB SEAP reporter activity [2, 5]: 0.411

COc1ccc(F)c(F)c1C(=O)c1cnc(NC2CCN(S(C)(=O)=O)CC2)nc1N
NF-kB SEAP reporter activity ([1]; agonist: Imiquimod (TLR7) […]): 0.977
NF-kB SEAP reporter activity ([1]; agonist: MPLA (TLR4) […]): 0.905

O=C(O)c1ccc(-c2c[nH]c3ncc(-c4ccccc4)cc23)cc1C1CCCC1 (library stock concentration (final ~1000-fold dilution): 10 mM)
NF-kB SEAP reporter activity ([2]; agonist: LPS (TLR4) 0.1 ug/mL): 1.15
NF-kB SEAP reporter activity [2, 3]: 0.388
NF-kB SEAP reporter activity [2, 4]: 0.646
NF-kB SEAP reporter activity [2, 5]: 0.497

CCCS(=O)(=O)Nc1ccc(F)c(C(=O)c2c[nH]c3ncc(Cl)cc23)c1F (library stock concentration (final ~1000-fold dilution): 10 mM)
NF-kB SEAP reporter activity ([2]; agonist: LPS (TLR4) 0.1 ug/mL): 1.48
NF-kB SEAP reporter activity [2, 3]: 0.781
NF-kB SEAP reporter activity [2, 4]: 0.389
NF-kB SEAP reporter activity [2, 5]: 0.505

O=C(O)c1ccc(-c2c[nH]c3ncc(-c4ccccc4)cc23)cc1C1CCCC1
NF-kB SEAP reporter activity ([1]; agonist: Imiquimod (TLR7) […]): 0.374
NF-kB SEAP reporter activity ([1]; agonist: MPLA (TLR4) […]): 1.16

COc1ccc(F)c(F)c1C(=O)c1cnc(NC2CCN(S(C)(=O)=O)CC2)nc1N (library stock concentration (final ~1000-fold dilution): 10 mM)
NF-kB SEAP reporter activity ([2]; agonist: LPS (TLR4) 0.1 ug/mL): 0.194
NF-kB SEAP reporter activity [2, 3]: 0.985
NF-kB SEAP reporter activity [2, 4]: 0.0957
NF-kB SEAP reporter activity [2, 5]: 1.16

CCCS(=O)(=O)Nc1ccc(F)c(C(=O)c2c[nH]c3ncc(-c4ccc(Cl)cc4)cc23)c1F
NF-kB SEAP reporter activity ([1]; agonist: Imiquimod (TLR7) […]): 1.1
NF-kB SEAP reporter activity ([1]; agonist: MPLA (TLR4) […]): 1.3

CCNC(=O)Nc1ccc(-c2nc3c(c(N4CCOCC4C)n2)CCN(C2COC2)C3)cc1 (stereo not drawn)
NF-kB SEAP reporter activity ([1]; agonist: Imiquimod (TLR7) […]): 0.771
NF-kB SEAP reporter activity ([1]; agonist: MPLA (TLR4) […]): 1.23

Cc1nc(NC(=O)N2CCCC2C(N)=O)sc1-c1csc(C(C)(C)C)n1 (stereo not drawn) (library stock concentration (final ~1000-fold dilution): 10 mM)
NF-kB SEAP reporter activity ([2]; agonist: LPS (TLR4) 0.1 ug/mL): 0.881
NF-kB SEAP reporter activity [2, 3]: 1.41
NF-kB SEAP reporter activity [2, 4]: 1.32
NF-kB SEAP reporter activity [2, 5]: 1

Cc1nc(NC(=O)N2CCCC2C(N)=O)sc1-c1csc(C(C)(C)C)n1 (stereo not drawn)
NF-kB SEAP reporter activity ([1]; agonist: Imiquimod (TLR7) […]): 1.01
NF-kB SEAP reporter activity ([1]; agonist: MPLA (TLR4) […]): 0.941
